This is an account of results in PubChem BioAssay.

Assay [1] can be described thus: inhibitors of TNFa-induced NFkB p65 translocation, primary screen, imaging, HUVEC, MLSMR starter and 10KST1 sets (AID 438;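 active means inhibition above 20% together with a positive visual image hit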;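 further: compound added about 3h40 before a 20 min TNFalpha stimulation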;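 on inhibition: signal is the nuclear over cytoplasmic p65 intensity ratio per well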). Conditions: HUVEC TNFa-induced p65 nuclear translocation; cell count: measured here: nuclei count (cytotoxicity indicator), at 2.08 µM; inhibition: at 2 µM, stronger effect = higher value, 0% TNFa-plus-vehicle, 100% no-TNFa wells.
Assay [2] is described as follows: reduction of polyQ htt aggregates in cells – imaging, exon1htt(103Q)mCFP cells, high-content imaging, primary screen (AID 483;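 active means visual image review flags a hit and inhibition of aggregation exceeds 20%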;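 further: compound exposure lasted 3 days before fixation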;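 on nuclei count: percent of the per-plate median nuclei count of sample wells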). Conditions: exon1htt(103Q)mCFP cell line, aggregate imaging, at 2 µM; inhibition of aggregation: stronger effect = higher value; nuclei count: measured here: cell count, toxicity.
A short description of assay [3]: endothelial E-selectin expression blockers – imaging, HUVEC, immunofluorescence, MLSMR starter and 10KST1 sets, primary screen (AID 487;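 active means visually confirmed hit in the image check and inhibition above 20%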;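 on inhibition: signal is fraction of cell area covered by stained E-selectin grains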;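 on nuclei count: 100% = median nuclei count of all wells on the same plate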). Conditions: HUVEC TNFalpha-induced E-selectin immunofluorescence imaging, at 2 µM; inhibition: stronger effect = higher value; nuclei count: measured here: cell number, toxicity.
The nature of assay [4]: Primary imaging screen for DUSP6 inhibitors that restore phospho-Erk in transfected HeLa cells, chemical complementation (AID 609;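 active means compounds giving at least 50% inhibition in the cell-based MKP-3 phosphatase rescue imaging test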;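 on inhibition: phospho-Erk level distribution per well compared with pooled transfected vehicle control wells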). Conditions: HeLa MKP-3 transfected, phospho-Erk imaging KS statistic, at 10 µM, cells stimulated with TPA for 15 min.
For assay [5], the target named is Dual specificity protein phosphatase 6 (Homo sapiens) (UniProt Q16828). The description is as above. Conditions: HeLa MKP-3 transfected, phospho-Erk imaging KS statistic; at 10 µM; stronger effect = higher value; cells stimulated with TPA for 15 min.
Assay [6] concerns the target Voltage-gated potassium channel subunit beta-2 (Rattus norvegicus) (UniProt P62483). Nature of the assay: inhibitors of rat Kvbeta2 reductase activity – biochemical, NADPH fluorescence, primary screen (AID 622;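 active means fluorescence slope higher than the sample average by over 3 SD, cut at about -0.22 in these data, passing the limit was not always enough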;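 further: slope of raw intensity against log time taken from 70 to 1610 s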). Conditions: recombinant KvBeta, 4-cyanobenzaldehyde reduction, at 10 µM, stronger effect = higher value.
For assay [7] the target is unchanged. Kind of assay: enhancers of rat Kvbeta2 NADPH turnover – biochemical, NADPH fluorescence, primary screen (AID 623;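 active means NADPH fluorescence slope more negative than the mean of all samples by about 3 SD, 99.7% confidence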;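 further: fluorescence intensity change per second fitted from 20 to 320 s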). Conditions: Recombinant KvBeta, NADPH fluorescence decrease slope, 10 min; at 10 µM; stronger effect = lower value.
Assay [8] addresses Alpha-2C adrenergic receptor (Homo sapiens) (UniProt P18825). Nature of the assay: compounds altering alpha2C-coupled GIRK flux – cell-based, HEK293 alpha2C/GIRK1/2, thallium flux, primary screen (AID 624;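 active means fluorescence slope after compound addition differing from the mean of all screened samples at 99.7% confidence, in either direction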;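 further: slope of fluorescence ratio to pre-addition baseline per second over 15 to 24 s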). Conditions: thallium flux BTC fluorescence, at 10 µM, actives lie on both sides.
Assay [9] in a line: inhibitors of larval lipid processing in zebrafish, primary screen, whole organism, PED6 fluorescence, gall bladder and intestine (AID 686;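 active means a full or partial loss of lipid-probe fluorescence in the fish gall bladder, intestine or both, judged by eye; inactive means no fluorescence loss, or compound toxic to the fish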;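 further: larvae 5 to 7 days old with five fish per well; signal comes from phospholipase A2 cleavage of quenched PED6 carried via bile; overnight exposure to compound and PED6 before scoring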). Conditions: Zebrafish larvae PED6 lipid processing, fluorescence scoring; screened at 20 µM (by protocol).
A short description of assay [10]: loss of swimming-algae plug formation – whole organism, Chlamydomonas reinhardtii, WT vs cilia-less mutant, absorbance, 96-well, primary screen (AID 463189).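 Further: 0% = wild type cc124 cells in DMSO and 100% = ciliumless bld1 mutant cells.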 Conditions: Chlamydomonas reinhardtii gravitaxis, OD600 absorbance, 2 days; at 10 µM; stronger effect = higher value.
Assay [11] in a line: blockers of RIG-like receptor reporter activation – cell-based, Sendai virus stimulus, luciferase, 10K MLSCN set, TLR/RLR signaling modifier project, primary screen (AID 602276;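 active means inhibition at or above 50% at 10 µM; inactive means inhibition below 50%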;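 further: firefly luciferase from ISG56 promoter only with Renilla not read in this screen; 0% = Sendai virus plus DMSO and 100% = medium plus DMSO without virus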). Conditions: HEK293 RL24 IRF3 luciferase reporter, at 10 µM, stronger effect = higher value. In general terms: Reporter assays use an easily measured gene product as a stand-in for the process of interest.
Assay [12] is described as follows: TLR3 IRF3 reporter activation blockers – cell-based, poly I:C stimulus, luciferase, 10K MLSCN set, primary screen (AID 602277;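 active means inhibition of the reporter signal at or above 50%; inactive means inhibition below 50%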). Conditions: HEK293-TLR3 RL24 IRF3 luciferase reporter, at 10 µM, stronger effect = higher value.
The mark [13] stands for this setting: measured here: cell density z-score.
[14] abbreviates: measured here: nuclear c-Myc green intensity z-score.
[15] abbreviates: measured here: nuclear pErk red intensity z-score, stronger effect = higher value.

Values joined by “and” are separate entries in the source; they are usually repeats but may differ in a detail not shown here. Identical values can stand only once. Active and inactive are the calls of the source.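 How the source made its calls, unless noted: active means inhibition at or above 50% relative to wild type and mutant plate controls; inactive means inhibition below 50%.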

Sequence of Alpha-2C adrenergic receptor (Homo sapiens) (P18825 whole entry, looked up): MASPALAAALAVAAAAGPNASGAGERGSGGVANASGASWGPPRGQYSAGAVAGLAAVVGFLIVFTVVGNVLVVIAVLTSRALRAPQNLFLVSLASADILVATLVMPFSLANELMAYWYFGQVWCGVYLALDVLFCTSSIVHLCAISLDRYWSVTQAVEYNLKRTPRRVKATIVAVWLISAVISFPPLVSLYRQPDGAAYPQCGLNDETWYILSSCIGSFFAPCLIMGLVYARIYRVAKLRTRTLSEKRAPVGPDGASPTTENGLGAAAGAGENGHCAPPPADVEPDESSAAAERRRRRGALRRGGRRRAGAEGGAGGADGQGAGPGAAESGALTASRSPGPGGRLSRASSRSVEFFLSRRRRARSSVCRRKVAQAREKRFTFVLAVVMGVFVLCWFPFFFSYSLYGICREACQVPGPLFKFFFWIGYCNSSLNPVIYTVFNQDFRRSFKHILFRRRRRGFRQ
Sequence of Dual specificity protein phosphatase 6 (Homo sapiens) (Q16828 whole entry, looked up): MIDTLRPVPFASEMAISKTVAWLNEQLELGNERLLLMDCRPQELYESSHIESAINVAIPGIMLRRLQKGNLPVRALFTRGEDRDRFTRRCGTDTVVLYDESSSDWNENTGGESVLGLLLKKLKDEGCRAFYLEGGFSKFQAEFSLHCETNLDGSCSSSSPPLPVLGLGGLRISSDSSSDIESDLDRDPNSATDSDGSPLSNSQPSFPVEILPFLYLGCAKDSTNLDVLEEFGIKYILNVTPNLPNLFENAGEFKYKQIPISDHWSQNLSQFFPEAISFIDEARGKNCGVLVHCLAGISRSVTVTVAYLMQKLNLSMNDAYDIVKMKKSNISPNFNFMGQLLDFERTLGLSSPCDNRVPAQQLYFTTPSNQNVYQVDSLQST
Sequence of Voltage-gated potassium channel subunit beta-2 (Rattus norvegicus) (P62483 whole entry, looked up): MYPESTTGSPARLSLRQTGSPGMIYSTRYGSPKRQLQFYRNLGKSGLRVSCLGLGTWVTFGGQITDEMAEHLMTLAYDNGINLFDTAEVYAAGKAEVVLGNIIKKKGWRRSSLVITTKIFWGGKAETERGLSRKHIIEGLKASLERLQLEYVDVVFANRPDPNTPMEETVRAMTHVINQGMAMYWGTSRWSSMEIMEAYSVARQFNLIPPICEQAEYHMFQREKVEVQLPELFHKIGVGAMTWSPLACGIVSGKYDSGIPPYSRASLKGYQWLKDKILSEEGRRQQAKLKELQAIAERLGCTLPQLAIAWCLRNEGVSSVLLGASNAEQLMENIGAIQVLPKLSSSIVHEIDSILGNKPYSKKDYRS

As usually defined, the inhibition is the relative decrease from the control value, in per cent. On to `COc1ccc(/C=C(/C#N)c2cccnc2)cc1OC`, for which the cell count in [1] amounted to 515. Also, the inhibition is 4.6% (inactive) in [1]; -17.2% (inactive) in [3]; 1.48% (inactive) in assay [5]; -22% (inactive) in [10]; 6.71% (inactive) in [11]; -45.5% (inactive) in assay [12]. In addition, the inhibition of aggregation in assay [2] was 17.7% (inactive). The nuclei count amounted to 82.3% in assay [2] and 112% in [3]. Moreover, the z-score in assay [4] (setting [13]) was 0.571; in assay [4] (setting [14]), -1.05; in assay [4] (setting [15]), -1.32. In addition, the fluorescence slope in assay [6] is -0.499 (inactive). The NADPH fluorescence slope in assay [7] is -4.4e-05 (inactive). Moreover, the slope in assay [8] is 0.00455 (inactive). The compound was classed as inactive in assay [9].
Regarding `CCCC(=O)N(Cc1cc2ccccc2[nH]c1=O)c1ccccc1OC`, the cell count in assay [1] turned out to be 429. Also, the inhibition in assay [1] was -16.8% (inactive); in [3], -133% (inactive); in assay [5], 17.7% (inactive); in [10] it was 27.4% (inactive); in assay [11] it was 12% (inactive); in assay [12] it was 14.8% (inactive). In addition, the inhibition of aggregation in [2] was -1.6% (inactive). Further, the values for the nuclei count in assay [2] and in [3] were 94.8% and 166%, respectively. In addition, the z-score in assay [4] (setting [13]) was 1.04; in assay [4] (setting [14]), -0.344; in [4] (setting [15]), -0.503. Moreover, in assay [6], the fluorescence slope was -0.364 (inactive). For the same compound, the NADPH fluorescence slope in [7] was -8.5e-06 (inactive). Moreover, the slope in assay [8] was 0.00461 (inactive). Besides, the compound was called inactive in [9].
Turning to `COc1ccc(NS(=O)(=O)c2ccc(N)cc2)nn1`, the cell count in assay [1] came out at 634. Moreover, the inhibition in [1] is -10.4% (inactive); in assay [3], -67.7% (inactive); in [5], 3.45% (inactive); in assay [10], 15% (inactive); in assay [11] it was 15.8% (inactive); in assay [12] it was 27.8% (inactive). For the same compound, the inhibition of aggregation in assay [2] is -19.4% (inactive). Further, the values for the nuclei count in [2] and in [3] were 99.2% and 114%, respectively. Further, the z-score in assay [4] (setting [13]) is -2.14; in assay [4] (setting [14]), -1.5; in [4] (setting [15]), 2.96. For the same compound, the fluorescence slope in [6] was -0.412 (inactive). Besides, the NADPH fluorescence slope in assay [7] is 5.7e-06 (inactive). In addition, the slope in assay [8] was 0.00455 (inactive). In addition, in assay [9], the compound was classed as inactive.
Consider `NC(CO)C(=O)NNCc1ccc(O)c(O)c1O` (stereo not given), for which the cell count in assay [1] worked out at 571. For the same compound, the inhibition in assay [1] was -9.9% (inactive); in assay [3], -52.2% (inactive); in assay [5] it was 3.45% (inactive); in [10], -0.599% (inactive) and -9.6% (inactive); in assay [11] it was 8.18% (inactive); in assay [12] it was 29.4% (inactive). Also, the inhibition of aggregation in assay [2] was -16.9% (inactive). In addition, the nuclei count came to 117% in [2] and 124% in assay [3]. In addition, the z-score in assay [4] (setting [13]) was 0.364; in assay [4] (setting [14]), 0.175; in assay [4] (setting [15]) it was -0.65. Besides, the fluorescence slope in [6] was -0.466 (inactive). The NADPH fluorescence slope in assay [7] is -6.2e-05 (inactive). In assay [8], the slope is 0.00539 (inactive). For the same compound, the call in assay [9] was inactive.
As to `CCN(CC)CC#CCOC(=O)C(O)(c1ccccc1)C1CCCCC1` (stereo not given), the cell count in assay [1] is 506. The inhibition in [1] is -6.6% (inactive); in assay [3], 4.9% (inactive); in assay [5], 5.42% (inactive); in assay [10] it was 6.66% (inactive) and 16.9% (inactive); in [11] it was 9.64% (inactive); in assay [12], 30.4% (inactive). For the same compound, the inhibition of aggregation in assay [2] is -15.9% (inactive). Further, the nuclei count in assay [2] is 97.3%; in assay [3], 112%. In addition, the z-score in assay [4] (setting [13]) is -0.442; in assay [4] (setting [14]), -0.591; in assay [4] (setting [15]), 0.229. The fluorescence slope in assay [6] was -0.492 (inactive). Besides, in assay [7], the NADPH fluorescence slope is -7.5e-05 (inactive). Further, in [8], the slope was 0.00459 (inactive). Also, in [9], the compound was classed as inactive.
